PubChem BioAssay
Where “and” joins values, the source holds several entries; their conditions need not be identical. Equal values may be shown once. Records with an inconclusive call do not appear. Calls of active or inactive are those of the source. Unless noted, the limit is not given here; nearly all actives have AC50 up to about 26 µM.

What was measured:
[1] = drug combination growth inhibition, ovarian cancer – cell-based, oncology-focused library, rucaparib conditional, profiling panel (AID 1508598;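 active = normalized viability below 100% at a tested concentration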); settings: patient-derived ovarian cancer cells, CellTiter-Glo viability, 144 h, stronger effect = lower value
[2] = viability loss in pontine glioma line – cell-based, SU-DIPG-XVII, MIPE5.0, CellTiter-Glo, qHTS, dose response (AID 1347060); settings: CellTiter-Glo ATP luminescence;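 as to AC50: cells exposed to compound for 48 hours before viability readout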
[3] = viability loss in pontine glioma line – cell-based, SU-DIPG-XIII, MIPE4.0, CellTiter-Glo, qHTS, dose response (AID 1347061; cut-off not given, nearly all actives have AC50 up to about 37 µM;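 also: cells exposed to compound for 48 hours before readout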); settings: CellTiter-Glo ATP luminescence
[4] = viability loss in pontine glioma line – cell-based, JHH-DIPG-1, MIPE4.0, CellTiter-Glo, qHTS, dose response (AID 1347062; cut-off not given, nearly all actives have AC50 up to about 27 µM;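 as to AC50: cells exposed to compound for two days before readout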); settings: JHH-DIPG-1 viability, CellTiter-Glo ATP luminescence
[5] = viability loss in pontine glioma line – cell-based, SU-DIPG-IV, MIPE4.0, CellTiter-Glo, qHTS, dose response (AID 1347063; cut-off not given, nearly all actives have AC50 up to about 30 µM;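 also: compound exposure lasted 48 hours before the viability readout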); settings: CellTiter-Glo ATP luminescence
[6] = viability loss in pontine glioma line – cell-based, SU-DIPG-XIII, MIPE5.0, CellTiter-Glo, qHTS, dose response (AID 1347064; cut-off not given, nearly all actives have AC50 up to about 23 µM;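 as to AC50: cells exposed to compound for 48 hours before the viability read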); settings: CellTiter-Glo ATP luminescence
[7] = viability loss in pontine glioma line – cell-based, SU-DIPG-XXV, MIPE5.0, CellTiter-Glo, qHTS, dose response (AID 1347065); settings: CellTiter-Glo ATP luminescence;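 also: cells exposed to compound for 48 hours before ATP readout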
[8] = growth inhibition of DIPG cells – cell-based, MIPE4.0 library, CellTiter-Glo luminescence, qHTS (AID 1347066; cut-off not given, nearly all actives have AC50 up to about 30 µM;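 also: cells exposed to compound for 48 hours before readout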); settings: SU-DIPG-VI viability, CellTiter-Glo ATP luminescence
[9] = viability loss with induced miR-34 in A549 – imaging, A549 dox-inducible miR-34, nuclei and caspase counts, primary screen (AID 1347080;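 active = compounds whose cell count with miR-34 switched on is under 0.7 times the count with it off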); settings: A549 miR-34 inducible, Hoechst nuclei count, 48 h
[10] = MELAS cybrid and Rieske KO viability enhancers – cell-based, MELAS cybrids, Rieske KO mouse fibroblasts, CellTiter-Glo, primary screen (AID 1508586;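 active = mean z-score across replicates of 1.96 or higher in either the MELAS or the Rieske mutant cell line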;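 also: z relative to plate mean and SD of compound and empty wells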); settings: low glucose
[11] = JHH-DIPG-1 glioma cell viability, MIPE5.0 library, CellTiter-Glo luminescence, qHTS (AID 1347067); settings: JHH-DIPG-1 glioma viability, CellTiter-Glo ATP luminescence;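 also: cells exposed to compound for 48 hours before readout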
[12] = growth inhibition of DIPG cells – cell-based, MIPE5.0 library, qHTS (AID 1347068; cut-off not given, nearly all actives have IC50 up to about 30 µM;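 as to IC50: cells exposed to compound for 48 hours before viability readout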); settings: SU-DIPG-XXV viability
[13] = stronger effect = lower value, cell number ratio, induced over uninduced
[14] = measured here: relative caspase fold change +Dox/-Dox
[15] = measured here: total cells with miR-34 induction, stronger effect = lower value
[16] = measured here: total cells without miR-34 induction
[17] = MELAS cybrid survival, CellTiter-Glo 48 h, stronger effect = higher value
[18] = Rieske KO mouse fibroblast survival, CellTiter-Glo 72 h

CC(=O)Nc1cccc(-n2c(=O)n(C3CC3)c(=O)c3c(Nc4ccc(I)cc4F)n(C)c(=O)c(C)c32)c1
inactive: viability ([1]; at 0.0195 µM, OCI-C5x cells, without rucaparib) 109%
active: viability ([1]; at 0.0195 µM, OCI-P5x cells, with rucaparib 20 µM, 100% = cells with rucaparib alone) 72.4% | viability ([1]; at 0.0195 µM, OCI-P5x cells, without rucaparib) 76.7% | viability ([1]; at 0.0781 µM, OCI-C5x cells, with rucaparib 10 µM, 100% = cells with rucaparib alone) 88% | viability ([1]; at 0.0781 µM, OCI-C5x cells, without rucaparib) 88.8% | viability ([1]; at 0.0781 µM, OCI-P5x cells, with rucaparib 20 µM, 100% = cells with rucaparib alone) 51.6% | viability ([1]; at 0.0781 µM, OCI-P5x cells, without rucaparib) 55% | viability ([1]; at 0.313 µM, OCI-C5x cells, with rucaparib 10 µM, 100% = cells with rucaparib alone) 73.7% | viability ([1]; at 0.313 µM, OCI-C5x cells, without rucaparib) 82.7% | viability ([1]; at 0.313 µM, OCI-P5x cells, with rucaparib 20 µM, 100% = cells with rucaparib alone) 44.7% | viability ([1]; at 0.313 µM, OCI-P5x cells, without rucaparib) 53.7% | viability ([1]; at 1.25 µM, OCI-C5x cells, with rucaparib 10 µM, 100% = cells with rucaparib alone) 45.5% | viability ([1]; at 1.25 µM, OCI-C5x cells, without rucaparib) 78.2% | viability ([1]; at 1.25 µM, OCI-P5x cells, with rucaparib 20 µM, 100% = cells with rucaparib alone) 36.4% | viability ([1]; at 1.25 µM, OCI-P5x cells, without rucaparib) 37.4% | viability ([1]; at 5 µM, OCI-C5x cells, with rucaparib 10 µM, 100% = cells with rucaparib alone) 41.3% | viability ([1]; at 5 µM, OCI-C5x cells, without rucaparib) 52.7% | viability ([1]; at 5 µM, OCI-P5x cells, with rucaparib 20 µM, 100% = cells with rucaparib alone) 30.4% | viability ([1]; at 5 µM, OCI-P5x cells, without rucaparib) 34.2%

COc1ccc(C2(C#N)CCC(C(=O)O)CC2)cc1OC1CCCC1 (stereo not given)
0.847: fold change [9, 14]
7550: cell count [9, 15]
inactive: outcome [2] | outcome [3] | outcome [4] | outcome [5] | outcome [6] | outcome [7] | outcome [8] | fold change [9, 13] 0.931 | z-score [10, 17] -0.364
8110: cell count [9, 16]
0.0886: z-score [10, 18]

O=C1c2ccccc2-[n+]2ccc3c([nH]c4ccccc43)c21
active: AC50 [2] 2350 nM | AC50 [3] 2640 nM | AC50 [4] 743 nM | AC50 [5] 2090 nM | AC50 [6] 2350 nM | AC50 [7] 2630 nM | AC50 [8] 1660 nM | AC50 [11] 2350 nM

COc1ccnc2[nH]cc(C(=O)C(=O)N3CCN(C(=O)c4ccccc4)C[C@H]3C)c12
inactive: outcome [2] | outcome [3] | outcome [4] | outcome [5] | outcome [6] | outcome [7] | outcome [11] | outcome [12]

CCCCCCCN(CC)CCCC(O)c1ccc(NS(C)(=O)=O)cc1 (stereo not given)
0.0673 and -0.0365: z-score [10, 18]
inactive: outcome [2] | outcome [3] | outcome [4] | outcome [5] | outcome [6] | outcome [7] | outcome [8] | outcome [11] | fold change [9, 13] 0.916 | z-score [10, 17] -0.187 and 0.657
8450: cell count [9, 16]
7740: cell count [9, 15]
0.577: fold change [9, 14]

O=C(/C=C/c1ccc(/C=C/C(=O)Nc2ccc(C3=NCCN3)cc2)cc1)Nc1ccc(C2=NCCN2)cc1
1.21: fold change [9, 14]
inactive: outcome [3] | outcome [4] | outcome [5] | outcome [6] | outcome [7] | outcome [8] | outcome [11] | fold change [9, 13] 1.13
6050: cell count [9, 16]
6840: cell count [9, 15]
active: AC50 [2] 2350 nM

Cc1cc(Nc2ncc3c(n2)N(C)C(=O)N(c2cc(NC(=O)c4cccc(C(F)(F)F)c4)ccc2C)C3)n(C)n1
active: AC50 [2] 118 nM | AC50 [3] 1480 nM | AC50 [4] 418 nM | AC50 [5] 209 nM | AC50 [6] 105 nM | AC50 [7] 59 nM | AC50 [11] 263 nM | IC50 [12] 209 nM

NC(=O)Nc1cc(-c2ccc(CN3CCOCC3)cc2)sc1C(N)=O
active: AC50 [2] 1320 nM | AC50 [3] 18700 nM | AC50 [4] 20900 nM | AC50 [5] 16600 nM | AC50 [6] 13200 nM | AC50 [7] 934 nM | AC50 [11] 5250 nM | IC50 [12] 2950 nM
